This passage reports relative enzymatic activity results from the supplement of paper PMC9446081.

± gives the standard deviation of the averaged measurements.

In the test the target is MurC (UniProt C4ZRI6). The test is described as follows: relative enzymatic activity vs untreated control (fraction); higher = less inhibition. As to conditions: 100 µM; incubation time: 2 h at 37 C. Here is the method: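 In vitro enzymatic inhibition assays (ProFoldin kits) for 12 purified essential E. coli enzymes or complexes, each treated with 218 active antibacterial compounds at 100 µM for 2 h at 37°C. Read-outs were fluorescence or absorbance (phosphate detection, dye binding), converted to activity via standard curves and expressed relative to untreated DMSO controls.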
Chain of MurC (C4ZRI6 whole entry, looked up): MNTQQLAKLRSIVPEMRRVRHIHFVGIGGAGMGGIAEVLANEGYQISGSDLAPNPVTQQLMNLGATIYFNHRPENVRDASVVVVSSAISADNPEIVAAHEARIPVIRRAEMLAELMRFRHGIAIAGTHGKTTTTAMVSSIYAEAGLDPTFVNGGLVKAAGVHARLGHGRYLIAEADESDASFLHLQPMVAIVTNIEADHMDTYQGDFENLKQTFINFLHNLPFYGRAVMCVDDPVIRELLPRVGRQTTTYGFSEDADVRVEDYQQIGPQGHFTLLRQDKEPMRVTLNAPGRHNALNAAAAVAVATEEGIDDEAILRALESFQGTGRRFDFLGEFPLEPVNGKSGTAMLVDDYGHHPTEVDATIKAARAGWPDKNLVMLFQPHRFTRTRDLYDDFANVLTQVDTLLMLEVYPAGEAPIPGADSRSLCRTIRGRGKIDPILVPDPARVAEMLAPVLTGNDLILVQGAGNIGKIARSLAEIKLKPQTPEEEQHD
As to `CN[C@@H]1[C@H](O)[C@H](NC)[C@H]2O[C@@]3(O)C(=O)C[C@@H](C)O[C@H]3O[C@@H]2[C@H]1O`, the relative enzymatic activity amounted to 0.955 ± 0.11.
In turn, `NCCCC[C@H](NC(=O)[C@@H](NC(=O)[C@H](Cc1c[nH]c2ccccc12)NC(=O)[C@H](CCCCN)NC(=O)[C@H](CCCCN)NC(=O)[C@H](Cc1c[nH]c2ccccc12)NC(=O)[C@H](Cc1c[nH]c2ccccc12)NC(=O)[C@H](CCCCN)NC(=O)[C@@H](N)CCCCN)C(c1ccccc1)c1ccccc1)C(N)=O` gave a relative enzymatic activity of 0.995 ± 0.015.
For the molecule `CN[C@@H]1[C@H](O[C@H]2[C@H](O[C@@H]3[C@@H](O)[C@H](O)[C@@H](NC(=N)N)[C@H](O)[C@H]3NC(=N)N)O[C@@H](C)[C@]2(O)CO)O[C@@H](CO)[C@H](O)[C@H]1O.CN[C@@H]1[C@H](O[C@H]2[C@H](O[C@@H]3[C@@H](O)[C@H](O)[C@@H](NC(=N)N)[C@H](O)[C@H]3NC(=N)N)O[C@@H](C)[C@]2(O)CO)O[C@@H](CO)[C@H](O)[C@H]1O`, the relative enzymatic activity worked out at 0.963 ± 0.063.
The same measure for `CCN1CCN(C(=O)NC(C(=O)NC2C(=O)N3C2SC(C)(C)C3C(=O)[O-])c2ccccc2)C(=O)C1=O.[Na+]` (stereo not given): 0.951 ± 0.086; for `CON=C(C(=O)N[C@@H]1C(=O)N2C(C(=O)O)=C(CSc3nc(=O)c(O)nn3C)CS[C@H]12)c1csc(N)n1`: 0.751 ± 0.23.
The same measure for `CC1c2cccc(O)c2C(=O)C2=C(O)C3(O)C(=O)C(C(N)=O)=C(O)C(N(C)C)C3C(O)C21.Cl` (stereo not given): 1.02 ± 0.027.
The value for `Cc1c(N)nc([C@H](CC(N)=O)NC[C@H](N)C(N)=O)nc1C(=O)N[C@H](C(=O)N[C@H](C)[C@@H](O)[C@H](C)C(=O)N[C@H](C(=O)NCCc1nc(-c2nc(C(=O)NCCCNCCCCN)cs2)cs1)[C@@H](C)O)[C@@H](O[C@@H]1O[C@@H](CO)[C@@H](O)[C@H](O)[C@@H]1O[C@@H]1O[C@H](CO)[C@@H](O)[C@H](OC(N)=O)[C@@H]1O)c1c[nH]cn1` was 1.006 ± 0.0098; that for `NC[C@H]1OB(O)c2c(OCCCO)cccc21` was 0.977 ± 0.052; that for `CCN1CCN(c2cc3c(cc2F)c(=O)c(C(=O)O)cn3C2CC2)CC1` was 0.8357 ± 0.0041.
For the molecule `CC(C)[C@@H](CC[C@@H](C)[C@H]1CC[C@H]2[C@@H]3[C@H](O)C[C@H]4C[C@@H](NCCCNCCCCNCCCN)CC[C@]4(C)[C@H]3CC[C@]12C)OS(=O)(=O)O`, the relative enzymatic activity came out at 1.05 ± 0.014.
The same measure for `CCOC(=O)CCC(=O)O[C@H]1[C@H](O[C@@H]2[C@@H](C)[C@H](O[C@H]3C[C@@](C)(OC)[C@@H](O)[C@H](C)O3)[C@@H](C)C(=O)O[C@H](CC)[C@@](C)(O)[C@H](O)[C@@H](C)C(=O)[C@H](C)C[C@@]2(C)O)O[C@H](C)C[C@@H]1N(C)C`: 1.05 ± 0.026; for `Cc1cc(O)c(C(=O)NC(C(=O)NC2C(=O)N3C(C(=O)O)=C(CSc4nnnn4C)CSC23)c2ccc(O)cc2)cn1` (stereo not given): 0.971 ± 0.12; for `CC(C)[C@@H](CC[C@@H](C)[C@H]1CC[C@H]2[C@@H]3[C@H](O)C[C@H]4C[C@@H](NCCCNCCCCN)CC[C@]4(C)[C@H]3CC[C@]12C)OS(=O)(=O)O`: 0.882 ± 0.078.
The same measure for `CN(C)[C@@H]1C(=O)[C@@H](C(N)=O)C(=O)[C@@]2(O)C(=O)[C@@H]3C(=O)c4c(O)c(NC(=O)CN5CCCC5)cc(F)c4C[C@H]3C[C@@H]12`: 1.01 ± 0.063; for `COC1C=COC2(C)Oc3c(C)c(O)c4c(O)c(c(C=NN5CCN(C)CC5)c(O)c4c3C2=O)NC(=O)C(C)=CC=CC(C)C(O)C(C)C(O)C(C)C(OC(C)=O)C1C` (stereo not given): 0.282 ± 0.059.
The value for `O=C([O-])CCC(=O)OCC(NC(=O)C(Cl)Cl)C(O)c1ccc([N+](=O)[O-])cc1.[Na+]` (stereo not given) was 1.01 ± 0.081.
`Cc1cc(=O)c(C(=O)N[C@@H](C(=O)N[C@@H]2C(=O)N3C(C(=O)O)=C(CSc4nnnn4C)CS[C@H]23)c2ccc(O)cc2)c[nH]1`: the relative enzymatic activity is 1.18 ± 0.11.
The same measure for `CC(=O)OCC1=C(C(=O)[O-])N2C(=O)C(NC(=O)Cc3cccs3)C2SC1.[Na+]` (stereo not given): 1.08 ± 0.043; for `CO/N=C(\C(=O)N[C@@H]1C(=O)N2C(C(=O)O)=C(C[N+]3(C)CCCC3)CS[C@H]12)c1csc(N)n1`: 0.8921 ± 0.007; for `CC1COc2c(C3(N)CC3)c(F)cc3c(=O)c(C(=O)O)cn1c23.CS(=O)(=O)O` (stereo not given): 0.958 ± 0.027.
`CON=C(C(=O)NC1C(=O)N2C(C(=O)[O-])=C(COC(N)=O)CSC12)c1ccco1.[Na+]` (stereo not given): the relative enzymatic activity worked out at 1.33 ± 0.083.
As for `COC1=C(N)C(=O)c2nc(-c3nc(C(=O)O)c(C)c(-c4ccc(OC)c(OC)c4O)c3N)ccc2C1=O`, the relative enzymatic activity amounted to 1.31 ± 0.37.
The same measure for `NCC1OC(OC2C(N)CC(N)C(OC3OC(CO)C(O)C(N)C3O)C2O)C(N)C(O)C1O.O=S(=O)(O)O` (stereo not given): 1.04 ± 0.018.
The same measure for `NC(=O)N/N=C/c1ccc([N+](=O)[O-])o1`: 1.08 ± 0.033; for `CN(C)C1C(O)=C(C(N)=O)C(=O)C2(O)C(O)=C3C(=O)c4c(O)cccc4C(C)(O)C3C(O)C12.Cl` (stereo not given): 1.09 ± 0.081.
The same measure for `CCn1cc(C(=O)O)c(=O)c2cnc(N3CCNCC3)nc21`: 0.99 ± 0.052; for `CC1CCc2cc(F)cc3c(=O)c(C(=O)O)cn1c23` (stereo not given): 1.01 ± 0.053.
In the case of `CCn1cc(C(=O)O)c(=O)c2cc(F)c(N3CCN(C(=S)Nc4cc(C(F)(F)F)ccc4Cl)CC3)cc21`, the relative enzymatic activity worked out at 1.07 ± 0.069.
The same measure for `N[C@@H]1CN(c2c(F)cc3c(=O)c(C(=O)O)cn([C@@H]4C[C@@H]4F)c3c2Cl)CC12CC2`: 0.971 ± 0.044.
The value for `Cn1sccc1=O` was 0.969 ± 0.062; that for `O=C(NO)c1cn(-c2cccc(C(=O)N3CCC4(CC3)C(=O)NCN4c3ccccc3)c2)nn1` was 0.552 ± 0.15.
As to `O=c1[nH]c(=O)n([C@H]2C[C@H](O)[C@@H](CO)O2)cc1F`, the relative enzymatic activity was determined as 0.993 ± 0.019.
The molecule `CON=C(C(=O)NC1C(=O)N2C(C(=O)O)=C(C[N+]3(C)CCCC3)CSC12)c1csc(N)n1.[Cl-]` (stereo not given) gave a relative enzymatic activity of 0.984 ± 0.032.
The same measure for `CN(C)CCC=C1c2ccccc2COc2ccc(CC(=O)O)cc21.Cl`: 0.905 ± 0.018.
The same measure for `COc1ccc(Cc2cnc(N)nc2N)cc1OC`: 1.1 ± 0.079; for `CC[C@H]1OC(=O)[C@H](C)[C@@H](O[C@H]2C[C@@](C)(OC)[C@@H](O)[C@H](C)O2)[C@H](C)[C@@H](O[C@@H]2O[C@H](C)C[C@H](N(C)C)[C@H]2O)[C@](C)(O)C[C@@H](C)C(=O)[C@H](C)[C@@H](O)[C@]1(C)O`: 0.959 ± 0.064.
The same measure for `COc1cc(Cc2cnc(N)nc2N)cc(OC)c1OC`: 1.03 ± 0.086.
`NCCC(O)C(=O)NC1CC(N)C(OC2OC(CN)C(O)C(O)C2O)C(O)C1OC1OC(CO)C(O)C(N)C1O.O` (stereo not given): the relative enzymatic activity came to 1.0305 ± 0.00019.
The same measure for `CCCCCCCCCCCCCCCC[N+](C)(C)C`: 0.568 ± 0.56; for `CCOC(=O)OC(C)OC(=O)C1N2C(=O)C(NC(=O)C(N)c3ccccc3)C2SC1(C)C.Cl` (stereo not given): 1.01 ± 0.035.
